Screening results (PubChem)
Hits are enriched below; roughly 19% of the tested compounds scored in any of these assays.
Pf growth 48h: Primary qHTS for delayed death inhibitors of the malarial parasite plastid, 48 hour incubation; Potency, µM (titrated, usually from 28.7 µM), inactives show at the top dose activity change, negative = inhibition, usual class: inhibitors; P. falciparum luciferase growth in erythrocytes, 48 h; AID 504832, 2011; 310,000 tested, 5.9% active; further: potency means the concentration at half of the fitted maximal effect; on the % scale 0 is the no-effect control and ±100 the full control effect
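Luminescence readout; reporter = integrated firefly luciferase in P. falciparum. RBC culture at 2% hematocrit, 0.1% parasitemia final, 37 C/5% CO2; decreased signal taken as growth inhibition.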
Shiga toxin inh: A qHTS for Small Molecule Inhibitors of Shiga Toxin; Vero cells, Shiga toxin protein synthesis inhibition reporter; inhibition, % at 38.7 µM; 290,000 tested, 9.2% active; AID 2315, 2010; in the data active means inhibition mostly above about 28%, no sharp cut-off; inactive means mostly below about 43%; further: 0% is about no effect
LASV entry inh: qHTS for Inhibitors of binding or entry into cells for Lassa Virus; Lassa virus pseudotype entry inhibition, cell reporter; Potency, µM (doses to about 37.9 µM), inactives show at the top dose activity change, negative = inhibition, most hits filed as inhibitors; 300,000 tested, 1.2% active; calls by dose curve; tested in HEK293 cells; further: potency means the concentration at half of the fitted maximal effect; on the % scale 0 is the no-effect control and ±100 the full control effect; nearly all actives have a fitted effect of over 50% in size
Pf growth 96h: Primary qHTS for delayed death inhibitors of the malarial parasite plastid, 96 hour incubation; P. falciparum luciferase reporter growth, 96 h; Potency, µM (top dose mostly 28.7 µM), for inactives: at the top dose activity change, negative = inhibition, usual class: inhibitors; 320,000 tested, 6.9% active; further: potency means the concentration at half of the fitted maximal effect; on the % scale 0 is the no-effect control and ±100 the full control effect
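Erythrocytes infected with luciferase-expressing P. falciparum were dispensed at 2% hematocrit and 0.05% parasitemia (final), then incubated with compounds 96 hours at 37 C in 5% CO2. Luminescence after detection reagent addition reported growth.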
CHX counter-1: Cycloheximide Counterscreen for Small Molecule Inhibitors of Shiga Toxin; cell reporter, cycloheximide protein synthesis inhibition counterscreen; max response, %; 300,000 tested, 12% active; AID 2314, 2010; in the data active means max response mostly above about 13%, no sharp cut-off; inactive means mostly below about 14%; further: read at 38.3 µM for the half of the compounds with a filed dose; 0% is about no effect
Marburg entry inh: qHTS for inhibitors of binding or entry into cells for Marburg Virus; AID 540276, 2011; Marburg virus pseudotyped entry inhibition, cell reporter; 300,000 tested, 1.8% active; Potency, µM (titrated, usually from 37.8 µM), for the others: at the top dose activity change, negative = inhibition, most hits filed as inhibitors; calls by dose curve; tested in HEK293 cells; further: potency means the concentration at half of the fitted maximal effect; on the % scale 0 is the no-effect control and ±100 the full control effect
CHX counter-2: Cycloheximide Counterscreen for Small Molecule Inhibitors of Shiga Toxin (Confirmatory). shares compounds with Shiga toxin inh. Cycloheximide counterscreen, protein synthesis reporter, Shiga toxin assay. Potency, µM (series often up to 38.3 µM), for the others: at the top dose activity (activation), hits mostly activators. 510 tested, 3% active. AID 2318, 2010; calls by dose curve; further: potency means the concentration at half of the fitted maximal effect; 0% is about no effect
Starred values were filed as active, the others as inactive; ? = inconclusive; / = not tested or not shown; [ ] = dose if it differs, or a comment. Unless noted, the call rests on the fitted dose curve; in most records, active means well fitted inhibition curve with a large enough effect; inconclusive means small, poorly fitted or top-dose-only effect, or another doubt; inactive means no such curve, though single readings can be large or run the other way.

SMILES | Pf growth 48h | Shiga toxin inh | LASV entry inh | Pf growth 96h | CHX counter-1 | Marburg entry inh | CHX counter-2
O=C1C(Cc2ccccc2)NC(=S)N1Cc1ccccc1 (stereo unspecified) | 22% | -5 | / | -26% | 1 | / | /
O=C(Nc1ccccc1)c1ccccc1O | ? | 59* | 7% | -14% | 18 | ? | 22µM*
COc1ccc(C(C)(C)C)cc1NC(=O)c1ccc2c(c1)SC1=NS(=O)(=O)CCN12 | -44% | 40* | 9%[46.1 µM] | 0% | -3 | 9%[46.1 µM] | -1%
Cc1sc2ncn(-n3c(C)ccc3C)c(=O)c2c1C | ? | 26 | 7% | ? | -1 | ? | /
CCN1CCN(C(=O)c2ccc3c(=O)n(CCC4=CCCCC4)c(=O)[nH]c3c2)CC1 | ? | 29* | -10% | 37% | 11 | -4% | ?
Cn1nccc1C(=O)Nc1sc2c(c1C#N)CCCC2 | 25% | 16* | / | 24% | 16 | / | ?
CCN(CC)C(=O)CSc1nnc(-c2ccccc2)n1N | 16% | -7 | -2% | -4% | 21 | 29% | /
Cc1nc(=S)c2ccccc2[nH]1 | / | 8 | 6% | 40% | 14 | 10% | /
O=C(CCS(=O)(=O)c1cccs1)Nc1ccc(C(=O)NCc2cccs2)cc1 | ? | 29* | 4% | / | 7 | 4% | -2%
CCOC(=O)c1cn(Cc2ccc(C)cc2)nn1 | -2% | 45* | ? | -22% | 11 | 4% | -3%
COc1ccc(-c2nnc(NC(=O)c3ccccc3C)o2)cc1 | ? | 14 | / | ? | -1 | / | /
O=c1c2ccccc2sc2nc(C3CCCCC3)n(Cc3ccco3)c(=O)c12 | 1.7µM* | 24* | 10% | 6.6µM* | 3 | -9% | -1%
Cc1c(NC(=S)NC(=O)c2ccco2)cccc1-c1nc2ncccc2o1 | -10% | -3 | -26% | ? | 7 | -30%[46.1 µM] | /
CON(C)S(=O)(=O)c1cccc(C(=O)NC2CCSc3ccccc32)c1 (stereo unspecified) | -27% | 77* | ? | -28% | 4 | ? | -4%
CC1Cc2ccccc2N1Cc1cc(=O)n2ccsc2n1 (stereo unspecified) | ? | 25* | -10% | 13µM* | 1 | 0% | 0%
CCOc1ccc(-n2nc3ccc(NC(=O)c4ccc(-c5cccc(Cl)c5)o4)cc3n2)cc1 | / | / | 4%[46.1 µM] | / | / | / | /
O=C1NC(=O)/C(=C\c2ccc(OCc3ccccc3)cc2)S1 | 26% | 5 | / | 24% | 9 | / | /
O=S(=O)(c1cccc2cccnc12)N1CCCc2ccccc21 | -11% | 30 | ? | ? | 8 | -22%[46.1 µM] | /
CNC(=O)CSc1nnc(-c2cc(C)cc(C)c2)o1 | 14% | 27* | ? | 12% | 1 | -4% | 1%
Cc1ccc(CNC(=O)CCc2ccc(S(=O)(=O)NC3CCCCC3)cc2)cc1 | -21% | 20 | 1% | / | -5 | 24% | /
COC(=O)c1ccc(CSCc2ccc(C(=O)OC)o2)o1 | 0% | 38* | 14% | 13% | 1 | 5% | -1%
CCN(CC)C(=O)CCCc1c[nH]c2ccccc12 | 0% | 52* | -2% | 0% | 9 | 4%[46.1 µM] | 5%
CCOC(=O)C1(Cc2ccc(Cl)cc2)CCN(C(=O)CCc2cnccn2)CC1 | ? | 14 | 10% | ? | -2 | 1%[46.1 µM] | /
COC(=O)c1ccc(COc2ccc(C3C4=C(CCCC4=O)Nc4onc(C)c43)cc2)cc1 (stereo unspecified) | ? | 47* | -12% | ? | 7 | -9% | ?
COc1ccccc1-c1nnc(C2CCN(C(=O)c3cccc(C)c3)CC2)o1 | / | / | 3%[46.1 µM] | / | / | 4%[46.1 µM] | /
